DT40 TDP1 CPT: qHTS for Inhibitors of human tyrosyl-DNA phosphodiesterase 1 (TDP1): qHTS in cells in presence of CPT. chicken DT40 Tdp1-/-;hTDP1 cells + 20 nM CPT, ATP luminescence, 48 h. Potency, µM (series often up to 46.2 µM), inactives show top-dose activity change, negative = growth inhibition, most hits filed as inhibitors. actives 12% (n = 420,000). AID 686979, 2013; also: % is scaled to controls: 0 for no effect and ±100 for the full control effect; nearly all actives have a fitted effect of over 55% in size
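Cell growth measured by CellTiter-Glo luminescence after a minimum 48 h, 37 C compound exposure with 20 nM CPT in Tdp1-knockout DT40 cells stably expressing hTDP1, seeded 400/well; qHTS titration format.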
ATXN viability: Viability Counterscreen for Primary qHTS for Inhibitors of ATXN expression. S2 cells (HEK-293 line with an ATXN2-luciferase reporter) viability, CellTiter-Fluor protease fluorescence, 24 h. actives 0.49% (n = 400,000). Potency, µM (top dose mostly 56.7 µM), usual class: cytotoxic; also: nearly all actives have a fitted effect of over 40% in size
TDP1 cell noCPT: qHTS for Inhibitors of human tyrosyl-DNA phosphodiesterase 1 (TDP1): qHTS in cells in absence of CPT | actives 15% (n = 420,000) | DT40 Tdp1-/- hTDP1 cells, no CPT, ATP luminescence, 48 h | Potency, µM (doses to about 46.2 µM), without a hit: at the top dose activity change, negative = growth inhibition, usual class: inhibitors | AID 686978, 2013; also: % is scaled to controls: 0 for no effect and ±100 for the full control effect; nearly all actives have a fitted effect of over 55% in size
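No-CPT arm: Tdp1-/-;hTDP1 DT40 cells (400/well) plus compounds, incubated ≥48 hr at 37 °C. Readout CellTiter-Glo luminescence.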
ATXN2 expr inh: Primary qHTS for Inhibitors of ATXN expression | HEK-293 ATXN2-luciferase reporter, luminescence, 24 h | Potency, µM (top dose mostly 57 µM), for the others: at the top dose activity change, negative = inhibition, actives largely listed as inhibitors | actives 0.72% (n = 360,000) | AID 1745845, 2022; also: % is scaled to controls: 0 for no effect and ±100 for the full control effect; nearly all actives have a fitted effect of over 55% in size
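qHTS (up to 57 uM final) was run with 24 h compound exposure of reporter cells at 37 °C. Each well was multiplexed: SteadyGlo luminescence measured ATXN2-luciferase expression after a fluorogenic Gly-Phe-AFC viability readout (25 uM final).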
TGFb inhibitor: qHTS for Inhibitors of TGF-b; HepG2 CAGA-GFP TGF-b/SMAD3 reporter, GFP fluorescence, 18 h; TGF-beta stimulated, 500 pg/mL final; Potency, µM (series often up to 46.1 µM), inactives show top-dose activity, negative = inhibition, hits mostly inhibitors; actives 1.2% (n = 410,000); also: % is scaled to controls: 0 for no effect and ±100 for the full control effect; nearly all actives have a fitted effect of over 65% in size
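Per well, imaged GFP fluorescence of HEPG2 CAGA-GFP cells gives the signal; cells get compound, then TGF-beta (500 pg/mL final), 18 h at 37 degrees C; %Activity versus -TGF-beta and +DMSO controls.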
HepG2 tox: qHTS for Inhibitors of TGF-b: Cytotox Counterscreen; AID 588856, 2011; Potency, µM (doses to about 46.1 µM), without a hit: at the top dose activity change, negative = cytotoxicity, hits mostly cytotoxic; HepG2 CAGA-GFP viability, ATP luminescence, 18 h; actives 0.76% (n = 410,000)
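HepG2 CAGA-GFP cells (1000/well, DMEM with 1% FBS) received compound, then TGF-beta at 500 pg/mL final, and were incubated 18 hours at 37 degrees C. Viability was read by CellTiter-Glo luminescence. Media-only wells were set as complete cell-killing and DMSO as no toxicity.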
* = called active by the depositor; i = inactive; ? = inconclusive; · = no result shown; [ ] = remark or other dose. Compounds with a hit are over-represented: about 17% of the library has one in this group of screens. Calls follow the shape of the dose curve; as a rule, active = well fitted curve in the direction sought with a large enough effect; inconclusive = small, poorly fitted or top-dose-only effect, or another doubt; inactive = no such curve, though single readings can be large; an effect the other way counts as inactive or inconclusive. Potency is read from the fitted curve at half-maximal effect.

SMILES | DT40 TDP1 CPT | ATXN viability | TDP1 cell noCPT | ATXN2 expr inh | TGFb inhibitor | HepG2 tox
CCN1C(=O)C(O)(CC(=O)/C=C/C=C/c2ccccc2)c2ccccc21 (stereo not given) | 23.1µM* | i | ? | -13.0% | 8.8% | -2.8%
Cc1ccc(-c2csc3ncnc(Sc4nnnn4-c4ccccc4)c23)cc1 | 7.08µM* | · | 5.62µM* | · | 6.31µM* | -97.2%
CSc1ccc(S(=O)(=O)NCc2ccccc2Cl)cc1 | -28.7% | i | ? | 2.9% | -3.4% | -7.6%
Cc1cc(Br)cn2c(Cc3ccccc3)c(-c3ccc(F)cc3)nc12 | ? | ? | ? | 11.8% | -22.5% | -22.6%
CC(=O)Nc1ccc(N2CCN(C(=O)c3cccs3)CC2)cc1 | 5.4% | i | 6.1% | 128.5% | -0.7% | -0.6%
COc1cc(/C=C2/CC/C(=C/c3ccc(O)c(OC)c3)C2=O)ccc1O | 20.6µM* | i | ? | -3.4% | -6.7% | -33.1%
CCc1cc(Cl)c(OC)c(C(=O)NC[C@@H]2CCCN2CC)c1O | ? | ? | 25.9µM* | -19.4% | 6.7% | -34.8%
CCCCNCCOCCOc1ccc(Cl)cc1Br | 20.6µM* | i | 32.6µM* | -24.4% | 7.4% | -3.5%
CCCCOc1cccc(C(=O)Nc2cccc3ccc(C)nc23)c1 | ? | i | 23.1µM* | -6.5% | -11.8% | 2.3%
CCN(CC)S(=O)(=O)c1ccc(/C=C/C(=O)N(c2ccccn2)C2CCCCC2)cc1 | ? | i | 11.6µM* | 1.6% | -27.9% | -17.1%
CCn1c(O)c(N=NC(=S)NCC2CCCO2)c2ccccc21 (stereo not given) | 13µM* | · | 9.2µM* | · | 10µM* | -67.1%
CC1=C(C(=O)OC2CCCCC2)C(c2ccc(C)o2)C2=C(CC(C)(C)CC2=O)N1 (stereo not given) | 18.4µM* | i | ? | 4.0% | ? | 8.8%
CC(=O)N1CCCc2cc(S(=O)(=O)N3CCCC(C(=O)Nc4ccc(C)c(F)c4)C3)ccc21 (stereo not given) | ? | ? | 20.6µM* | ? | -29.0% | -1.9%
CCOc1cc(C=C(C#N)C#N)ccc1Oc1ccc([N+](=O)[O-])cn1 | 18.4µM* | ? | 13µM* | -14.6% | ? | 11.5%
CCCCN(C=O)c1c(CC)nc2c(OCCC)cccn12 | -55.5% | i | ? | -7.4% | -8.8% | -17.8%
CCn1c(SC(C)C(=O)NC2CCCc3ccccc32)nnc1-c1cccs1 (stereo not given) | -10.5% | i | -21.1% | -20.9% | 7.6% | -2.9%
O=c1[nH]c(SCc2ccccc2Cl)nc2c1CCC2 | ? | i | 29.1µM* | 14.1% | 17.9% | 5.9%
COc1ccc(CCNC(=O)CNCC(c2ccccc2)N(C)C)cc1OC (stereo not given) | 5.4% | ? | -10.8% | · | -5.0% | -3.6%
COc1ccc(Nc2cc(Nc3cc(OC)c(OC)c(OC)c3)ncn2)cc1 | 18.4µM* | i | 20.6µM* | 29.2% | -17.5% | -22.7%
CCN1C(=O)[C@H]2[C@@H](c3ccc(C)cc3)N[C@]3(CCCN(Cc4ccco4)C3=O)[C@H]2C1=O | -27.4% | i | ? | -12.5% | -5.1% | -50.1%
CCN(CC)C(=O)C1CN2CCc3cc(OC)c(OC)cc3C2CC1OC(C)=O (stereo not given) | · | i | · | 3.6% | · | ·
CN(Cc1ccccc1)C(=O)CN(c1ccccc1Cl)S(C)(=O)=O | -3.4% | i | -23.0% | · | 0.1% | -3.2%
N#Cc1ccc(-c2nc3ccc(Br)cn3c2Cc2cccc(F)c2)cc1 | ? | i | ? | 10.1% | -2.5% | -9.2%
CCOC(=O)C1CCC(CN(Cc2ccc(OC)cc2)S(=O)(=O)c2ccc(F)c(C(=O)Nc3c(C)cccc3C)c2)CC1 (stereo not given) | ? | i | ? | -6.3% | -5.8% | -6.5%
COC(=O)[C@@H](Cc1ccccc1)NC(=O)Cn1cnc2c(SC)nc(N)nc21 | -5.0% | i | -11.5% | 4.5% | -2.3% | 5.7%
SMILES | DT40 TDP1 CPT | ATXN viability | TDP1 cell noCPT | ATXN2 expr inh | TGFb inhibitor | HepG2 tox
O=C(NCc1ccco1)Nc1ccc([N+](=O)[O-])cc1 | -13.6% | i | ? | · | -1.9% | 5.5%
CCS(=O)(=O)N1CCCC(C(=O)NCCCOC)C1 (stereo not given) | 1.4% | i | 9.1% | 5.3% | -22.6% | -0.4%
O=C(c1ccc2c(=O)n(CCc3ccccc3)c(=O)[nH]c2c1)N1CCN(c2ccc(Cl)cc2)CC1 | 16.4µM* | ? | 18.4µM* | -19.7% | 4.47µM* | -19.6%
CSc1nc(C)cc(OCC(=O)N/N=C/c2ccccc2O)n1 | 2.91µM* | i | ? | 14.1µM* | ? | -22.4%
Cc1cc(Br)cn2c(Cc3cccc(F)c3)c(-c3ccc(C#N)cc3)nc12 | 18.4µM* | ? | ? | -2.9% | · | ·
O=C(CCCn1c(=O)[nH]c2cc(Cl)ccc2c1=O)NCCCN1CCN(c2ccc(F)cc2)CC1 | 16.4µM* | ? | 20.6µM* | · | ? | -35.3%
CCn1cc(C(=O)Nc2cccc(NC(C)=O)c2)c2cc(OC)c(OC)cc2c1=O | -13.6% | i | ? | -4.0% | -8.6% | 4.7%
COc1ccc(CNc2ccc(C)c(C)c2)cc1 | 0.3% | i | -1.6% | -17.3% | -5.4% | 18.3%
Cc1cc(CNC(=O)c2cc(-c3ccccc3)nc3ccccc23)nn1C | ? | i | 20.6µM* | -15.6% | -6.7% | -2.7%
COc1cc(C#Cc2c(-c3cncn3C)n(C)c3ccc(-c4cc(OC)c(OC)c(OC)c4)cc23)cc(OC)c1 | 20.6µM* | i | 16.4µM* | ? | ? | -13.9%
CCOc1ccc(C(=O)OCC(=O)NC2CCCCCCC2)cc1 | ? | i | ? | -6.5% | -10.9% | -2.6%
Cc1cc(C)c(C#N)c(SCC(=O)c2ccc(Cl)cc2Cl)n1 | ? | i | 16.4µM* | -13.9% | 2.6% | -5.6%
O=c1[nH]nc(SCc2nnc(-c3ccc([N+](=O)[O-])cc3)o2)n1C1CCCCC1 | -19.3% | ? | -28.2% | -1.8% | 0.0% | -40.5%
CCC(=O)NC(=S)Nc1ccc(S(=O)(=O)NC2CCCCC2)cc1 | ? | · | ? | -11.2% | -8.7% | -6.3%
COc1ccc2ccccc2c1/C=N/NC(=O)c1cccc([N+](=O)[O-])c1 | -10.6% | i | -1.8% | 2.0% | 91.5% | -1.2%
CC(C)(C)n1ncc2c(=O)n(Cc3ccc(C(F)(F)F)cc3)cnc21 | · | · | · | · | -22.6% | -32.7%
Cc1cc2occ(CC(=O)NNC(=O)c3ccccc3)c2cc1C | -0.6% | i | 12.2% | -9.5% | 0.9% | 4.5%
